TDP1 cell CPT – DT40-hTDP1 cell growth loss with CPT. 420,000 tested, 12% active. AID 686979. Potency, µM (series often up to 46.2 µM), for inactives: at the highest dose activity change, negative = growth inhibition, most hits filed as inhibitors. chicken DT40 Tdp1-/-;hTDP1 cells + 20 nM CPT, ATP luminescence, 48 h; further: potency means the concentration at half of the fitted maximal effect; nearly all actives have a fitted effect of over 55% in size
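Chicken DT40 Tdp1-/- cells complemented with human TDP1, 400 cells/well, exposed to compounds plus 20 nM camptothecin for at least 48 h at 37 C; viability read as ATP content by CellTiter-Glo luminescence.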
Giardia kill – kills Giardia lamblia; Giardia lamblia trophozoite viability; AID 540267; activity change, % at 7.66 µM, hits read low; 340,000 tested, 0.15% active; in the data active means activity change below about -80%; inconclusive means between about -30% and that limit;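 further: parasites exposed to compound for two days anaerobically before the ATP read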
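Each well holds 100 Giardia trophozoites and compound. After two days (48 hrs) at 37 deg C in anaerobic conditions, ATP is quantified by luminescence.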
TDP1 cell noCPT – qHTS for Inhibitors of human tyrosyl-DNA phosphodiesterase 1 (TDP1): qHTS in cells in absence of CPT | DT40 Tdp1-/- hTDP1 cells, no CPT, ATP luminescence, 48 h | 420,000 tested, 15% active | Potency, µM (titrated, usually from 46.2 µM), for inactives: at the highest dose activity change, negative = growth inhibition, hits mostly inhibitors; further: potency means the concentration at half of the fitted maximal effect; nearly all actives have a fitted effect of over 55% in size
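Chicken DT40 Tdp1-/- cells stably complemented with human TDP1 were seeded at 400 cells/well with DMSO in place of 20 nM camptothecin. After compound pinning, cells grew at least 48 hr at 37 °C; viability read by CellTiter-Glo luminescence.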
TDP1 block – inhibitors of human tyrosyl-DNA phosphodiesterase TDP1 | AID 485290 | recombinant TDP1, AlphaScreen DNA substrate cleavage | 350,000 tested, 0.28% active | Potency, µM (highest dose often 130 µM), inactives show at the highest dose activity change, negative = inhibition, hits mostly inhibitors; further: potency means the concentration at half of the fitted maximal effect; nearly all actives have a fitted effect of over 40% in size
Target sequence (Q9NUW8 whole entry, looked up): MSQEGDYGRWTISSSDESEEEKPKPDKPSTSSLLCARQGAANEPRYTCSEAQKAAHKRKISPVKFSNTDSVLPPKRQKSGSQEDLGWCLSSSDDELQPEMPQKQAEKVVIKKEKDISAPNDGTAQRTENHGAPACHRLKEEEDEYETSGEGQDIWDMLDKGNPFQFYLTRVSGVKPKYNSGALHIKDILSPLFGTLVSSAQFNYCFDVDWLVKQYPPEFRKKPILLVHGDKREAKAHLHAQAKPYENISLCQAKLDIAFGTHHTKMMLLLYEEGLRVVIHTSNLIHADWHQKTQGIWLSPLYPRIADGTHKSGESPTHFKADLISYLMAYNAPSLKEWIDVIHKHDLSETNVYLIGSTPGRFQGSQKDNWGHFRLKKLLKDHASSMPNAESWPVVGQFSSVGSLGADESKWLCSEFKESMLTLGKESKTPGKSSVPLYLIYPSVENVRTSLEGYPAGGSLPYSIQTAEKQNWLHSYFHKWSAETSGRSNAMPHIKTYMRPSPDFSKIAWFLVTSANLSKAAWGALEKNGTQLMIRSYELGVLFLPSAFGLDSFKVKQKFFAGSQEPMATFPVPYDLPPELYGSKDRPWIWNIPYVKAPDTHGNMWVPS
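Here, a 5' biotin and 3' phosphotyrosine-FITC DNA oligonucleotide reports Tdp1 activity: intact substrate bridges AlphaScreen beads, while cleavage leaves a 3' phosphate and drops signal. All incubations at room temperature.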
IL-1B inflam inh – inflammasome signaling inhibition, IL-1 beta readout; THP-1 LPS/ATP IL-1B secretion, AlphaLISA, 16 h; hits give low values; activity change, % at 57.5 µM; 360,000 tested, 4.7% active; AID 743279; in the data active means activity change below about -50%; inconclusive means mostly about -30% to -49%
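Secreted IL-1B measured by AlphaLISA bead assay after 16 h compound exposure of THP-1 cells; compounds (final up to 57.5 uM) added 1 h before LPS (250 ng/mL) and ATP (1.25 mM) stimulation; lower signal means less secretion.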
ELG1 DNA repair – blocks ELG1-dependent DNA repair in HEK293T cells; HEK293T ELG1-luciferase reporter, luminescence, 16 h; DNA damage induced by 5-fluorouridine; Potency, µM (doses to about 46.1 µM), for inactives: at the highest dose activity change, negative = inhibition, most hits filed as inhibitors; 330,000 tested, 2.3% active; further: potency means the concentration at half of the fitted maximal effect; nearly all actives have a fitted effect of over 55% in size
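In this reporter screen, reduction of luminescence relative to DMSO vehicle indicated activity. Compounds and 5-fluorouridine were added together to 2,000 cells per well, incubated for 16 hr at 37 °C, then developed with ONE-Glo.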
* marks the source's active call; other numbers are inactive results; ? = inconclusive; . = no result given; ! = repeats disagree; [ ] = dose if it differs, or a comment. The list is not random: actives were taken first. Their share in the collection is about 19%. Unless noted, the call rests on the fitted dose curve; in most records, active means well fitted curve in the direction sought with a large enough effect; inconclusive means small, poorly fitted or top-dose-only effect, or another doubt; inactive means no such curve, though single readings can be large; an effect the other way counts as inactive or inconclusive. On the % scale 0 is the no-effect control and ±100 the full control effect.

SMILES	TDP1 cell CPT	Giardia kill	TDP1 cell noCPT	TDP1 block	IL-1B inflam inh	ELG1 DNA repair
COc1ccc2c(c1OC)C(=O)N1N=C(c3ccc(Cl)cc3)CC21 (stereo not given)	-2%	7	?	1%	-82*	?
COc1ccc(CNC(=O)c2cnn(-c3ccc(C)cc3)c2C2CCN(C(=O)OC(C)(C)C)CC2)cc1	9.2µM*	.	21µM*	0%	.	.
CCOC(=O)c1c(NC(=O)c2ccco2)n(C2CCCCC2)c2nc3ccccc3nc12	7.3µM*	5	8.2µM*	4%	-21	?
COc1ccc2[nH]c3c(c2c1)CCN1C(=O)N([C@@H](C)C(=O)NCCc2ccc(F)cc2)C(=O)[C@]31C	23µM*	11	7.3µM*	.	-23	-16%
CCN(C[C@H]1N[C@@](CC)(C(=O)OC)[C@H]2C(=O)N(Cc3ccccc3)C(=O)[C@@H]12)C(=O)c1ccc(F)cc1	-30%	20	?	2%	-12	16µM*
Cc1onc(-c2ccccc2Cl)c1C(N)=O	1%	7	-14%	-5%	0	0%
O=c1oc2ccc(Cl)cc2nc1/C=C(\O)c1ccco1	?	1	18µM*	1%	-4	?
Cc1ccc(-n2ncc(C(=O)NCCN3CCc4ccccc4C3)c2C2CCN(C(=O)OC(C)(C)C)CC2)cc1C	16µM*	.	21µM*	7%	.	.
COc1ccc(OC)c(/C=N/NC(=O)c2[nH]ncc2Br)c1	2%	8	-1%	3%	13	25%
CSC1=NC(C(Cl)(Cl)Cl)N=C(c2ccccc2)N1 (stereo not given)	2.6µM*	-6	3.7µM*	3%	40	?
Cc1ccc(S(C)(=O)=O)cc1C(=O)Nc1cccc(S(=O)(=O)N2CCCCCC2)c1	?	6	-6%	-1%[56.1 µM]	15	12µM*
Cc1ccccc1NC(=O)CON=C(N)c1ccccc1	-1%	9	7%	1%	?	24%
O=C1C(NS(=O)(=O)c2ccc(Cl)cc2)=C(N2CCCCC2)C(=O)c2ccccc21	26µM*	-10	18µM*	1%	?	-25%
O=C(O)CSc1nc2ccccc2nc1Cc1ccccc1F	-3%	1	4%	.	13	15%
Oc1ccc(-c2nc3c4c(ncn3n2)-c2ccccc2CC42CCCC2)cc1	15µM*	1	16µM*	2%	-1	?
CC1(C2CC2)NC(=O)N(CC(=O)Nc2ccc(SC(F)F)cc2)C1=O (stereo not given)	-22%	-4	?	0%	-11	14%
Nc1c(Cl)ncnc1N/N=C/c1cccnc1	5%	-18	2%	9%	.	3%
CSc1nsc(SC)c1C(=O)N1CCN(S(=O)(=O)c2ccc(C)cc2)C1C (stereo not given)	?	3	23µM*	4%	13	?
COc1ccc(C(CNS(=O)(=O)c2ccccc2)N2CCN(C)CC2)cc1 (stereo not given)	5%	-9	10%	0%	2	11%
Cc1ccccc1NC(=O)Nc1ccc(C(F)(F)F)cc1	9.2µM*	15	8.2µM*	3%	-10	?
COC(=O)c1cc(NC(=O)c2ccccc2)c(=O)oc1/C=C/Nc1ccc(Oc2ccccc2)cc1	-25%	-18	23µM*	-4%	18	3%
COc1ccccc1CNc1cc(-c2ccccc2C)ncn1	4.1µM*	.	4.1µM*	.	.	.
O=C(NCc1ccc2c(c1)OCO2)c1cccc([N+](=O)[O-])c1	-4%	-2	-8%	2%	-2	5%
COc1ccc(C(=O)Nc2cccc(S(=O)(=O)NC3=NCCCCC3)c2)cc1	-28%	19	-27%	3%	21	-10%
CN1CCN(c2ncc3nc(-c4cc(F)cc(F)c4)c(=O)n(CCc4ccccc4)c3n2)CC1	8%	.	-21%	.	.	.
SMILES	TDP1 cell CPT	Giardia kill	TDP1 cell noCPT	TDP1 block	IL-1B inflam inh	ELG1 DNA repair
CN(Cc1ccccc1)C(=O)CC(c1ccccc1)c1cc(Cl)ccc1O (stereo not given)	23µM*	7	21µM*	4%	-29	-23%
CCN(CCCNC(=O)c1cc(Nc2ccc(OC)cc2OC)nc2ccccc12)c1cccc(C)c1	21µM*	.	15µM*	7%	.	.
N#Cc1c(SCC(=O)Nc2nncs2)sc2c(O)cc(=O)[nH]c12	-2%	-8	-20%	.	42	-9%
COc1ccc(OC)c(NC(=O)c2cc(S(=O)(=O)NCCc3ccc(Cl)cc3)ccc2F)c1	?	.	?	5%	.	.
CC(=O)Nc1ccc(Sc2ncccc2C(=O)Nc2ccc(F)cc2)cn1	9.2µM*	-3	7.3µM*	3%	61	5%
NC(CS)C(=O)O (stereo not given)	6%	.	-5%	?	.	.
O=C(COC(=O)c1ccc(O)cc1O)Nc1ccc2ccccc2c1	15µM*	-24	13µM*	-7%	23	?
CCN(CC)S(=O)(=O)c1ccc(C(=O)Nc2nc3c(Cl)cc(Cl)cc3s2)cc1	?	.	16µM*	3%	.	.
CCOC(=O)N1CCN(c2nc(-c3ccccc3)c3ccccc3n2)CC1	-26%	-1	26µM*	.	-5	-9%
COCCNC(=O)c1cc(S(=O)(=O)N2CCC3(CC2)OCCO3)ccc1F	-17%	.	-17%	.	-12	.
CCOC(=O)C1CCN(c2ncnc3c2cnn3-c2ccc(OC)cc2)CC1	-15%	14	-30%	-12%	17	-5%
OC(CCc1cccc(Cl)c1)c1cccs1 (stereo not given)	-17%	-12	-22%	.	0	18%
Nc1nc(SCC(=O)Nc2cccc(S(=O)(=O)N3CCCCCC3)c2)n[nH]1	-24%	5	-10%	0%	23	-5%
CC(C)OC(=O)CCCCCN1C(=O)CSC1=S	-4%	-14	-9%	-5%	-56*	0%
CCCCc1nc2ccccc2c(=O)n1NC(=O)c1c(O)c2cccc3c2n(c1=O)CCC3	.	.	.	5%	.	0%
CCOc1c(OC(C)=O)ccc(/C=C/c2ccc3cccc(OC(C)=O)c3n2)c1[N+](=O)[O-]	?	-14	?	12%	-3	?
CCOc1ccc(CCNC(=O)C(CC(C)C)N2Cc3ccccc3C2=O)cc1OCC (stereo not given)	10µM*	.	9.2µM*	4%	.	.
CCC(=O)C1CCCN(C(=O)c2ccc(OC3CCN(C(=O)CCOC)CC3)cc2)C1 (stereo not given)	-18%	-3	-9%	4%	17	7%
Cc1cccc(C)c1NC(=O)C1(C)CSCC(=O)N1Cc1cccc(C(F)(F)F)c1 (stereo not given)	?	.	26µM*	.	-19	.
CCCCC(=O)NC(c1ccccc1Cl)c1ccc2cccnc2c1O (stereo not given)	8.2µM*	3	6.5µM*	.	121	3.3µM*
CCC(Oc1ccccc1-c1nnc(-c2ccccc2)o1)C(=O)Nc1ccc(C(C)=O)cc1 (stereo not given)	-15%	.	-22%	5%	.	.

Screens as filed in PubChem BioAssay.
